HT1080 IDH1KD tx – kills HT-1080 cells with IDH1 knockdown; HT-1080 IDH1 knockdown viability, ATP luminescence, 48 h; Potency, µM (doses to about 46.1 µM), for inactives: at the highest dose activity, negative = toxicity, actives largely listed as cytotoxic; 360,000 compounds, 2% hits;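 also: potency is read from the fitted curve at half-maximal effect; 0% = DMSO wells and -100% = cell-free medium wells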
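Assay cells: HT-1080 with IDH1 knockdown, 750 per well, RPMI/5% FBS. Exposure: 48 h at 37 °C following 2 h pre-incubation. Read: CellTiter-Glo luminescence; fitted concentration-response, curve class assigned.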
HT1080NT lethal – kills 2HG-producing HT-1080-NT fibrosarcoma cells; Potency, µM (top dose mostly 46.1 µM), without a hit: top-dose activity, negative = less viability, hits mostly cytotoxic; HT-1080-NT fibrosarcoma viability, CellTiter-Glo ATP luminescence, 48 h; AID 686970; 360,000 compounds, 1.6% hits;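 also: NT is the 2HG producing partner of a matched IDH1 knockdown line; potency is read from the fitted curve at half-maximal effect; 0% = DMSO-treated cells and -100% = media-only wells without cells; nearly all actives have a fitted effect of over 55% in size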
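Toxicity toward the 2HG-producing NT line was scored as %Activity, normalised to DMSO and no-cell wells, from CellTiter-Glo luminescence after 48 hours' treatment.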
TDP1 cell noCPT – qHTS for Inhibitors of human tyrosyl-DNA phosphodiesterase 1 (TDP1): qHTS in cells in absence of CPT; DT40 Tdp1-/- hTDP1 cells, no CPT, ATP luminescence, 48 h; Potency, µM (titrated, usually from 46.2 µM), inactives show top-dose activity change, negative = growth inhibition, most hits filed as inhibitors; 420,000 compounds, 15% hits; also: potency is read from the fitted curve at half-maximal effect; nearly all actives have a fitted effect of over 55% in size
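Stably hTDP1-transfected Tdp1-null chicken DT40 cells were treated with library compounds minus camptothecin and grown for at least 48 hr at 37 °C, after which cellular ATP was quantified by luminescence.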
ELG1 repair inh – inhibitors of ELG1-dependent DNA repair in HEK293T cells. HEK293T ELG1-luciferase reporter, luminescence, 16 h; DNA damage induced by 5-fluorouridine. Potency, µM (highest dose often 46.1 µM), for inactives: at the highest dose activity change, negative = inhibition, most hits filed as inhibitors. 330,000 compounds, 2.3% hits; also: potency is read from the fitted curve at half-maximal effect; nearly all actives have a fitted effect of over 55% in size
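In this reporter screen, reduction of luminescence relative to DMSO vehicle indicated activity. Compounds and 5-fluorouridine were added together to 2,000 cells per well, incubated for 16 hr at 37 °C, then developed with ONE-Glo.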
DT40 TDP1 CPT – DT40-hTDP1 cell growth loss with CPT. Potency, µM (titrated, usually from 46.2 µM), without a hit: top-dose activity change, negative = growth inhibition, hits mostly inhibitors. AID 686979. chicken DT40 Tdp1-/-;hTDP1 cells + 20 nM CPT, ATP luminescence, 48 h. 420,000 compounds, 12% hits; also: potency is read from the fitted curve at half-maximal effect; nearly all actives have a fitted effect of over 55% in size
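Chicken DT40 Tdp1-/- cells complemented with human TDP1, 400 cells/well, exposed to compounds plus 20 nM camptothecin for at least 48 h at 37 C; viability read as ATP content by CellTiter-Glo luminescence.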
IL-1B inflam inh – blocks inflammasome-driven IL-1 beta release | THP-1 LPS/ATP IL-1B secretion, AlphaLISA, 16 h; stronger effect = lower value | activity change, % at 57.5 µM | 360,000 compounds, 4.7% hits | AID 743279; in the data active = activity change below about -50%; inconclusive = mostly about -30% to -49%
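THP-1 cells pretreated 1 hr with compounds (up to 57.5 uM final), then stimulated with LPS (250 ng/mL final) plus ATP (1.25 mM final); secreted IL-1B measured by AlphaLISA after 16 hr, decreased signal indicating inhibition.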
An asterisk follows results filed as active; u = inconclusive; x = not tested or not shown; [ ] = remark or other dose. Sampled rows, rich in hits. Any-hit rate of the full collection: about 19%. Unless noted, calls follow the shape of the dose curve; as a rule, active = well fitted curve in the direction sought with a large enough effect; inconclusive = small, poorly fitted or top-dose-only effect, or another doubt; inactive = no such curve, though single readings can be large; an effect the other way counts as inactive or inconclusive. Unless noted, % is scaled to controls: 0 for no effect and ±100 for the full control effect.

SMILES	HT1080 IDH1KD tx	HT1080NT lethal	TDP1 cell noCPT	ELG1 repair inh	DT40 TDP1 CPT	IL-1B inflam inh
O=C(Nc1ccc2c(c1)OCO2)c1cccn(Cc2cccc([N+](=O)[O-])c2)c1=O	x	x	-24%	x	-10%	x
COc1c(OP2(=S)OCC(C)(C)CO2)cnn(C2CCCCC2)c1=O	-7%	-3%	21µM*	x	23µM*	-13
NCCCP(=O)(O)CC1CCCCC1	x	x	-1%	x	12%	x
CP(=O)(O)C1=CCNCC1	x	x	-1%	x	-7%	x
CCc1nccc2c1[nH]c1ccccc12	-6%	0%	u	-9%	-27%	-1
C=C1C([C@@H](O)C[C@H](C)C2O[C@@]3(CCCCO3)CC[C@H]2C)OC2CC[C@@]3(CC[C@@H](/C=C/[C@@H](C)C4CC(C)=C[C@]5(O4)O[C@H](C[C@@](C)(O)C(=O)O)CCC5O)O3)OC2[C@@H]1O (some centres undefined)	x	x	0.01µM*	x	0.013µM*	x
O=C(NCCCN1CCCC1)c1ccc2c(c1)N(Cc1cccc(Cl)c1)C(=O)c1ccccc1S2=O (centres undefined)	u	16µM*	u	u	u	-16
N[C@]1(C(=O)O)CC[C@@H](C(=O)O)C1 (racemic)	x	x	-21%	x	8%	x
COc1ccc2c(c1)c(C(=O)C(C)N1CCCCC1)c(C)n2C (centres undefined)	-2%	4%	15%	17%	-3%	6
Cc1cc(C)c(C)c(C(O)(C(=O)O)c2ccccc2)c1 (centres undefined)	-8%	9%	5%	x	0%	-4
O=C(Nc1ccc(Br)cc1)c1cc(Br)cc(Br)c1O	x	x	-2%	x	-25%	x
C=CC[C@@H](CC(=O)N(CCO)Cc1ccccc1)C(=O)NC[C@H](OC(=O)[C@@H](CC=C)CC(=O)OC(C)(C)C)c1ccccc1	-25%	-17%	-79%	21µM*	21µM*	u
COc1ccc(-c2cc3nc(C)c(CCC(=O)N4CCN(c5cc(C)ccc5C)CC4)c(C)n3n2)c(OC)c1	x	x	9.2µM*	x	8.2µM*	x
Cc1ccccc1-n1c(/C=C/c2ccc(O)cc2)nc2ccccc2c1=O	x	x	5.8µM*	x	9.2µM*	x
CC(=O)OC12COC1CC(O)C1(C)C(=O)C(O)C3=C(C)C(O)CC(O)(C(OC(=O)c4ccccc4)C21)C3(C)C (centres undefined)	u	u	1µM*	x	1.2µM*	34
CC(C)n1c(N2CCN(S(=O)(=O)c3cccc([N+](=O)[O-])c3)CC2)nc2ccccc21	-26%	-24%	12µM*	23µM*	u	-72*
Cc1ccc2c(c1)c(C1=c3ccccc3=NC1=O)c(O)n2C	-4%	0%	2.1µM*	1%	4.6µM*	-15
c1ccc(C2c3ccccc3-n3nncc3CN2CC2CCCCC2)cc1 (centres undefined)	-23%	-2%	u	x	u	16
O=C(CN1CCN(CC(=O)Nc2ccc(OCc3ccccc3)cc2)CC1)Nc1ccc(F)cc1	u	u	u	x	u	-27
C[C@H](CO)N1C[C@H](C)[C@@H](CN(C)C(=O)Nc2ccccc2)Oc2c(NC(=O)Nc3ccccc3)cccc2C1=O	1%	7%	u	u	u	-6
CC1(C)CC(=O)CC(C)(C)N1O	4%	11%	2%	x	15%	7
C[C@]12CC[C@@H](O)CC1=CC(=O)C1C2CC[C@]2(C)C(=O)[C@H](O)CC12 (some centres undefined)	10%	0%	-15%	x	-8%	4
CC1CCCC(C)N1/N=C/c1c[nH]c2ccc(Br)cc12 (centres undefined)	u	21µM*	u	-6%	u	-93*
CCC1C(c2cc(OC)c(OC)c(OC)c2)c2cc3c(cc2OC1N1CCCC1)OCO3 (centres undefined)	u	u	4.1µM*	x	5.2µM*	-18
COc1cc(/C=C2\C(=O)NC(=O)N(c3ccccc3)C2=O)cc(OC)c1OC	12%	10%	-3%	-1%	-4%	25
SMILES	HT1080 IDH1KD tx	HT1080NT lethal	TDP1 cell noCPT	ELG1 repair inh	DT40 TDP1 CPT	IL-1B inflam inh
CCc1ccccc1NC(=O)N1C[C@H]2C[C@@H](C1)c1cccc(=O)n1C2	-4%	-4%	-10%	4%	-8%	-12
COc1cc2c3cc1Oc1cc(ccc1O)C[C@@H]1c4c(cc(OC)c(O)c4Oc4cccc(c4)C[C@@H]3N(C)CC2)CC[N+]1(C)C	7%	0%	1%	8%	4%	1
Cn1nc(-c2ccc(OCC(=O)N3CCN(Cc4ccccc4)CC3)cc2)c2ccccc2c1=O	-14%	-4%	6.5µM*	u	13µM*	5
COC(=O)C1=C(c2c(C)noc2C)C[C@@H]2CC[C@H]1N2C(=O)N1CCOCC1	2%	11%	3%	23%	-10%	11
CC(O)(c1ccncc1)c1nc(-c2cccc(C(F)(F)F)c2)cs1 (centres undefined)	-15%	2%	21µM*	x	23µM*	2
COc1ccc(OC)c(CN2CCN(C(=O)Cc3ccccc3)CC2)c1	-1%	-13%	-3%	-14%	-21%	5
CC(C)(C)n1nnnc1C(c1cccc2ccccc12)N1CCC2(CC1)C(=O)NCN2c1ccccc1 (centres undefined)	u	u	u	x	u	-1
Cc1nn(Cc2ccccc2)c(Cl)c1C(=O)OCC(=O)NCC1CCCO1 (centres undefined)	-2%	-13%	-29%	-14%	-11%	19
C#C[C@]1(O)CCC2C3CCC4=C/C(=N/OCC(=O)NC(C)C(=O)NC(CCSC)C(=O)O)CC[C@]4(C)C3CC[C@@]21C (some centres undefined)	2%	14%	4%	8.2µM*	-12%	-25
NC(=O)Nc1ccc(C(=O)OCC(=O)Nc2ccc(Cl)cc2C(=O)c2ccccc2)cc1	1%	3%	0%	21µM*	-2%	25
CC(C)n1c(=O)c(C=Nc2cccc([N+](=O)[O-])c2)c(O)n(CCc2ccccc2)c1=O	-11%	-9%	-4%	u	-22%	-6
c1ccc(CNCCc2c[nH]c3ccccc23)cc1	1%	-10%	-29%	-6%	-24%	-10
CCCCC[C@H]1CCCCC[C@@H](O)C[C@@H](O)[C@@H](O)/C=C/C(=O)O1	-12%	-20%	9.2µM*	x	10µM*	-1
CCN1C[C@]2(C)CC[C@H](O)[C@@]34C5C[C@@H]6[C@@H](OC)C[C@@](O)(C5[C@H]6O)[C@@H](CC23)[C@@H]14 (some centres undefined)	x	x	3%	x	6%	x
CCCCOc1ccc(CNC(=O)c2cc3n(n2)CCCN(Cc2ccc(C)cc2)C3=O)cc1	x	x	13µM*	x	21µM*	x

Bioassay records: PubChem, National Center for Advancing Translational Sciences (NCATS)
